TPT1 inhibitor – inhibitors of Candida albicans tRNA 2'-phosphotransferase TPT1; recombinant caTPT1, FP RNA substrate dephosphorylation; inhibition, % at 5 µM; 300,000 tested, 0.81% active; AID 1962;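 active = inhibition above the mean of all tested compounds plus 3 SD, set per screening campaign, cut at about 24% in these data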
IDE act – IDE (human) activation, cell-based; 340,000 tested, 0.073% active; HEK cells, FAbeta-B cleavage, fluorescence polarization; 0% vehicle, 100% cell-free pure enzyme wells; AID 493087; activation, % at 5.96 µM;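 active = activation above the mean of all tested compounds plus 3 SD, set per screening campaign, cut at about 17% in these data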
Myeloid diff MLP – promotes myeloid progenitor differentiation | ER-HoxA9 myeloid progenitors, lysozyme-GFP differentiation, flow cytometry | calls only at 10 µM | 360,000 tested, 1% active;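 active = normalized GFP-positive differentiation at or above the plate's own cutoff, the solvent-only control mean plus 3 SD; inconclusive = no clear call, values can overlap the other calls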;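 also: cells exposed to compound for four days before flow analysis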
IDE inh – cellular human IDE inhibition; HEK cells, FAbetaB cleavage, fluorescence polarization; 320,000 tested, 0.41% active; P14735; inhibition, % at 5.59 µM;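 active = percent inhibition above the average of all tested compounds plus 3 SD, set per screening campaign, cut at about 16% in these data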;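 also: IDE supplied by intact live HEK cells; FP after avidin binding of uncleaved biotin substrate so inhibition keeps polarization high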
CRFR2-BP ag – agonists of human CRF-binding protein/CRF-R2 receptor complex; AID 588473; 350,000 tested, 0.46% active; activation, % at 13.2 µM; HEK293 CRF-R2/CRF-BP, calcium dye fluorescence (FLIPR); percent of saturating CRF peptide response;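 active = activation of at least 50%, plus an integration ratio under a set limit after plate pattern correction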
CRFR2-BP antag – blocks CRF-induced signaling of the CRF-BP/CRF-R2 complex; HEK293 CRF-R2/CRF-BP, CRF-induced calcium fluorescence; inhibition, % at 11.8 µM; 350,000 tested, 0.59% active;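 active = inhibition of the ligand-induced calcium signal above about 50% at the single tested concentration, limit read from the data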
IDE cell inh cf – cellular human IDE inhibition, confirmation | shares compounds with IDE inh | HEK cells, FAbetaB cleavage, fluorescence polarization | inhibition, % at 5.59 µM | 1,200 tested, 51% active | AID 435028;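 active = mean inhibition across triplicate wells above the cutoff set by the earlier primary insulin-degrading enzyme screen, cut at about 16% in these data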
HEK cytotox – HEK cell cytotoxicity, counter-screen for IDE inhibitors | shares compounds with IDE inh | HEK293 cytotoxicity, ATP luminescence | 1,200 tested, 28% active | inhibition, % at 5.59 µM; in the data active = inhibition above about 22%
FP fluor counter – fluorescent artifact in IDE inhibitor FP assay; 30 tested, under 10 active; FP counterscreen for fluorescent artifacts, IDE probe project; AID 588718; shares compounds with IDE inh; IC50, µM; call rule not given here
Large screens that a line does not name were inactive (follow-up assays come after a bar, where shown). Hits are enriched below; roughly 2.6% of the tested compounds scored in any of these assays.

Cc1cccc(N2CCN(C(=O)C3CCC(CNS(=O)(=O)c4cccs4)CC3)CC2)c1C (stereo not given)	Myeloid diff MLP inconclusive, IDE inh 21 | IDE cell inh cf inactive | HEK cytotox 52
O=C(NCCCO)C(=O)NCc1ccccn1	none
Clc1cccc(-c2nnc(SCc3nc4ccccc4[nH]3)n2-c2ccccc2)c1	none (no result: TPT1 inhibitor, IDE act, Myeloid diff MLP, IDE inh, CRFR2-BP ag, CRFR2-BP antag) | FP fluor counter inactive
CC(=O)Nc1cc(N=Cc2ccc(O)cc2O)c(Cl)cc1Cl	IDE inh 18 | IDE cell inh cf 32 | HEK cytotox inactive
CCOc1ccc(Nc2ccnc3cc(Cl)ccc23)cc1	IDE inh 17 | IDE cell inh cf inactive | HEK cytotox 36
CC(C)(C)c1nnc(NS(=O)(=O)c2cc(Cl)ccc2Cl)s1	none
O=C1CN(C(=O)CNCc2ccccc2)c2ccccc2N1	none
Clc1cccc(-c2nnc(SCc3nc4ccccc4[nH]3)n2Cc2ccco2)c1	IDE inh 71 | IDE cell inh cf 50 | HEK cytotox inactive | FP fluor counter inactive
C/C(Cc1ccccc1)=N\NC(=O)CNC(=O)/C=C\c1ccccc1	IDE inh 17 (no result: IDE act) | IDE cell inh cf inactive | HEK cytotox inactive
O=c1c2ccccc2sn1-c1cc(S(=O)(=O)N2CCOCC2)ccc1N1CCOCC1	IDE inh 59 | IDE cell inh cf 59 | HEK cytotox inactive | FP fluor counter inactive
Cc1ccc(N2CC(C(=O)N3CCC(C(=O)Nc4ccc(Br)cc4)CC3)CC2=O)cc1 (stereo not given)	IDE inh 17 | IDE cell inh cf inactive | HEK cytotox inactive
COc1cc(/C=C/C(=O)c2ccc(NS(=O)(=O)c3ccc(C)cc3)cc2)cc(OC)c1O	IDE inh 27 | IDE cell inh cf 56 | HEK cytotox 45
CC(=O)N(c1ccc2oc(=O)sc2c1)S(=O)(=O)c1ccccc1	IDE inh 23 | IDE cell inh cf inactive | HEK cytotox inactive
Cc1ccccc1CCNC(=O)Cn1ccc2cc(S(=O)(=O)N3CCCC3)ccc21	none
CN(Cc1ccccc1)C(=O)c1[nH]cnc1C(=O)Nc1ccccc1F	none (no result: TPT1 inhibitor, IDE act, IDE inh)
COc1ccc(NC(=O)c2sc3nc(-c4cccnc4)ccc3c2N)cc1OC	IDE inh 19 | IDE cell inh cf inactive | HEK cytotox inactive
O=C(C[n+]1cccc(C(=O)N/N=C/c2cccc([N+](=O)[O-])c2)c1)c1ccccc1	none (no result: TPT1 inhibitor, IDE inh)
NC(Cc1ccccc1)c1csc(Nc2ccc(C(=O)c3ccccc3)cc2)n1 (stereo not given)	none (no result: TPT1 inhibitor, IDE act, IDE inh, CRFR2-BP ag, CRFR2-BP antag)
CC(C)C(=O)N(c1ccc2oc(=O)sc2c1)S(=O)(=O)c1ccccc1	IDE inh 25 | IDE cell inh cf inactive | HEK cytotox inactive
CCN(CC)C(=O)CSc1ncnc2sccc12	none
O=C(CCn1nnc2ccccc21)N/N=C\Cc1ccccc1	none
C=CCn1c(SCC(=O)N2CCc3ccccc3C2)nc2sc(CC)cc2c1=O	IDE inh 17 | IDE cell inh cf inactive | HEK cytotox inactive
CCC1CCCCN1S(=O)(=O)c1ccc(NC(=O)C2CCCO2)cc1 (stereo not given)	none
CC[C@]12c3[nH]c4ccc(Cl)cc4c3CCN1C(=O)[C@@H](CC(=O)NCc1ccc(OC)c(OC)c1)C[C@@H]2C(=O)N1CCN(C(=O)c2ccco2)CC1	none (no result: TPT1 inhibitor, IDE inh)
COc1ccc(/C(C)=N/NC(=O)CNC(=O)C(c2ccccc2)c2ccccc2)c(OC)c1	none
Cc1c(OC(C)C(=O)NCc2ccncc2)ccc2c3c(c(=O)oc12)CCCC3 (stereo not given)	IDE inh 19 | IDE cell inh cf 17 | HEK cytotox inactive
COC(=O)c1sc(NC(=O)CSc2nnnn2-c2cccc(OC)c2)nc1C	none
Cc1ccc2nc(N3CCC(C(=O)O)CC3)nc(-c3ccccc3)c2c1	none

From PubChem
